# Compound activity: PubChem, The Scripps Research Institute Molecular Screening Center
# Hits are enriched below; roughly 3.5% of the tested compounds scored in any of these assays.
# TEAD-YAP block: TEAD-YAP interaction inhibition; HEK-TIYL cells, TEAD-Gal4/YAP UAS-luciferase luminescence; inhibition, % at 9.12 µM; actives 1.4% (n = 640,000); in the data active = inhibition above about 32%;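 also: 0% = median of test compound wells and 100% = reference inhibitor wells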
# MITF inh: inhibitors of human MITF; O75030; AlphaScreen MITF homodimerization, bead proximity signal; inhibition, % at 2.6 µM; actives 0.91% (n = 650,000); AID 1259374; in the data active = inhibition above about 50%;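 also: 0% = vehicle wells with protein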
# Target sequence (O75030 whole entry, looked up): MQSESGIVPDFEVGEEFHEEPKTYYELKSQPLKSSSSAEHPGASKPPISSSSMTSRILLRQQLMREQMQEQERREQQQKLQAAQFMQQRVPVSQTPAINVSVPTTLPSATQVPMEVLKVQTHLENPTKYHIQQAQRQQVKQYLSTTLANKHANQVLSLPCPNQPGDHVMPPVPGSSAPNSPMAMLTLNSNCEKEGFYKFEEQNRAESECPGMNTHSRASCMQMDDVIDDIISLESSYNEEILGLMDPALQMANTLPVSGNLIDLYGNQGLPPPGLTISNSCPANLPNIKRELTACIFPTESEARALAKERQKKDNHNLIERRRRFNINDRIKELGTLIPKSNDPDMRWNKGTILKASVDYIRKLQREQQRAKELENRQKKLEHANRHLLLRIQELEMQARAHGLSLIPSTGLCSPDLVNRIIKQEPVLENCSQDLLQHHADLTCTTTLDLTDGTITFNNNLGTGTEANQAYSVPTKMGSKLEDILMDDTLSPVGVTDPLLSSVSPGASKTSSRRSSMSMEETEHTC
# GPR151 ag: human GPR151 activation. AID 1508602. activation, % at 11.2 µM. actives 1% (n = 650,000). PathHunter beta-arrestin GPR151 cells, luminescence; in the data active = activation above about 4.9%;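 also: 0% = median of compound wells and 100% = cells with positive control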
# FBW7 activator: activators of human E3 ligase FBW7. Q969H0. AlphaScreen FBW7–phospho-cyclin E peptide binding, activator screen. normalized activity (activation), % at 26.1 µM. actives 0.13% (n = 650,000); in the data active = normalized activity above about 1.9%;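 also: purified mutant Fbw7 with reduced substrate affinity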
# GPR151 conf act: human GPR151 activation, confirmation screen; shares compounds with GPR151 ag; GPR151 PathHunter beta-arrestin cells, luminescence, 90 min; % of EA-reagent control over plate median; 6,700 tested, under 10 active; activation, % at 11.2 µM;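 active = mean percent activation across replicates above the confirmation screen cutoff of 4.91%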
# GPR119 counter: counter-screen for GPR151 activators: effect on human GPR119; AID 1508611; activation, % at 11.2 µM; GPR119 PathHunter beta-arrestin cells, luminescence, 90 min; 0 = compound-well median, 100 = enzyme-acceptor control; shares compounds with GPR151 ag; actives 0.3% (n = 6,700);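 active = mean percent activation in the counterscreen above 29.09%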;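 also: counterscreen on off-target GPR119 to flag nonselective hits from the GPR151 activator screen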
# Numbers without * were called inactive; · = no result shown.
SMILES,TEAD-YAP block,MITF inh,GPR151 ag,FBW7 activator,GPR151 conf act,GPR119 counter
CCC(C)NC(=O)c1cnn2c(C)c(Cc3ccccc3Cl)c(C)nc12 (centres undefined),1,12,0,0,·,·
CC(C)CNC(=O)c1cccc(NC(=O)C2CCCCC2)c1,-2,-7,0,0,·,·
CCOc1ccc(Nc2ccc(N3CCN(c4ccc(C(F)(F)F)cc4[N+](=O)[O-])CC3)nn2)cc1,-2,-5,1,0,·,·
COc1cc(C2C(C(=O)OC(C)(C)C)=C(C)NC3=C2C(=O)CC(C)(C)C3)ccc1O (centres undefined),4,1,5.4*,0,0,-3
CCOC(=O)c1c(NC(=O)CSc2ncnc3sc4c(c23)CCCC4)sc2c1CCC2,0,-3,0,0,·,·
CCCC(=O)N(c1ccc2oc(C)c(C(=O)OC)c2c1)S(=O)(=O)c1ccc2ccccc2c1,-37,7,5.2*,0,-1,-8
CC(Oc1ccc(Cl)cc1)C(=O)OCC(=O)c1ccccc1 (centres undefined),2,-12,0,0,·,·
O=C1c2ccccc2C(=O)C1(Nc1ccc(Br)cc1)c1ccccc1,16,-5,6.9*,0,0,-3
N#C/C(=C\c1ccc(-c2ccc(F)cc2)o1)c1nn(-c2ccccc2)c(N)c1C#N,-13,3,0,0,·,·
COc1ccc(C(=O)NCc2nnc(SCC(=O)c3ccccc3)n2C)cc1,-6,13,6.5*,0,-1,1
O=C(c1ccc(Cn2c(=S)[nH]c3cc4c(cc3c2=O)OCO4)cc1)N1CCC(N2CCCCC2)CC1,-21,-6,4,0,·,·
COc1ccc(NC(=O)C(C)NS(=O)(=O)c2ccc(C)cc2)cc1OC (centres undefined),1,21,13*,0,0,5
Cc1cc(NC(=O)COC(=O)CC2CCCCC2)no1,-3,16,5.0*,0,1,5
Cc1oc(-c2ccccc2)nc1C(=O)O,2,-6,5.0*,0,1,-2
Cc1cc(NCCN2CCOCC2)nc(Cl)n1,-2,2,6.2*,0,-1,-9
COc1ccc(Cl)cc1C(=O)Nc1ccc(Nc2cc(-n3cccn3)ncn2)cc1,0,-5,1,0,·,·
Cn1c(=O)c2c(nc(NCCO)n2Cc2ccccc2F)n(C)c1=O,25,22,16*,0,-1,6
COc1ccc(OCc2nc3ccccc3n2Cc2ccc(C)cc2)cc1,-38,3,-1,0,·,·
O=C(Oc1ccc(-c2ccccc2)cc1)N1CCOCC1,-40,-2,5.8*,0,0,-11
COC(=O)COc1ccc(S(=O)(=O)NCCC2=CCCCC2)cc1C,-1,2,30*,0,0,2
COc1cccc(C(=O)/C=C/c2ccccc2OC)c1,-17,16,7.1*,0,2,5
CC12CCC(C(=O)Nc3ccc(F)c(F)c3)(CC1=O)C2(C)C (centres undefined),13,-28,8.8*,0,0,0
COc1ccc(NC(=S)Nc2cccc(S(=O)(=O)N3CCOCC3)c2)cc1OC,7,20,1,0,·,·
Cc1cccc(N2C(=O)NC(=O)/C(=C\c3ccc(N(C)C)c([N+](=O)[O-])c3)C2=O)c1,-11,0,5.6*,0,-1,-5
CCOc1ccc(C(=O)/C=C/c2ccc(C(=O)OC)cc2)cc1,-3,3,0,0,·,·
SMILES,TEAD-YAP block,MITF inh,GPR151 ag,FBW7 activator,GPR151 conf act,GPR119 counter
CCc1ccc2[nH]c(=O)c(C(c3nnnn3CCOC)N3CCOCC3)cc2c1 (centres undefined),5,-1,1,0,·,·
CCOC(=O)c1ccccc1NC(=O)C1CCN(c2ccc(-c3cccs3)nn2)CC1,3,8,0,0,·,·
CCN(CC)c1cc(N)c([N+](=O)[O-])cc1F,12,22,6.5*,0,1,2
CC(=O)c1ccc2c(c1)[C@@H]1C=CC[C@@H]1[C@H](c1ccncc1)N2,-51,6,0,-1,·,·
CC(=O)C1=C(O)C(=O)N(Cc2cccnc2)C1c1ccc(O)cc1 (centres undefined),10,-13,5.4*,0,1,17
CCSc1nc(O)cc(=O)n1-c1ccccc1OC,10,11,-1,0,·,·
CNC(=O)c1cncnc1Nc1cc(Nc2ccc3c(c2)CC(=O)N3)ncc1C(F)(F)F,25,2,0,0,·,·
Cc1cccc(C(=O)NCCCN(C)C)c1,-3,-2,7.7*,0,-1,-2
CC(=O)Nc1ccc(Nc2nc(Nc3ccc(N4CCOCC4)cc3)nc3c2ncn3-c2ccccc2)cc1,-2,8,-2,0,·,·
CC(NC(=O)/C(=C/c1ccc2c(c1)OCO2)NC(=O)c1ccccc1)C(=O)O (centres undefined),12,2,0,0,·,·
N#Cc1c(C(F)(F)F)cc(-c2cccs2)nc1SC/C=C/CSc1nc(-c2cccs2)cc(C(F)(F)F)c1C#N,12,1,1,0,·,·
CCOCCn1c(=NC(=O)c2ccco2)sc2cc(C)ccc21,-47,-7,5.8*,0,1,4
O=C(Nc1ccccc1)C(=O)NC(CO)(CO)CO,-15,-9,0,0,·,·
CN(C)C(=S)SCC(=O)Nc1ccccc1O,-4,1,-1,0,·,·
NC(=O)C1(N2CCCCC2)CCN(C(=S)Nc2ccc(F)c(Cl)c2)CC1,-1,13,5.1*,0,0,6
O=C(Nc1ccccc1-n1ccnc1)c1ncoc1-c1ccccc1C(F)(F)F,6,8,1,0,·,·
Cn1ncc2c(NCCc3ccc(Cl)cc3Cl)ncnc21,28,1,5.0*,0,3,35*
CC(=O)N1CCC(N(CCN2CCOCC2)C(=O)Nc2ccccc2)CC1,-7,-3,0,0,·,·
COC(=O)C1=C(C)N(c2ccc(C(C)C)cc2)C(=O)/C1=C\c1cc(Br)ccc1OC,-6,0,11*,0,0,7
O=C(Nc1cc(F)ccc1F)C1(S(=O)(=O)c2ccc(Cl)cc2)CC1,-1,-4,1,0,·,·
N#Cc1sc(NC(=O)c2ccc(F)c(F)c2)nc1Cl,26,-3,-12,0,·,·
COc1ccc(S(=O)(=O)N(C)CC(=O)Nc2cccc(OC)c2)cc1,-1,9,6.2*,0,0,-10
CC(C)(C)c1csc(NC(=O)c2cc([N+](=O)[O-])ccc2Cl)n1,6,15,7.1*,1,-1,0
